This is an account of results in ChEMBL document CHEMBL1961873, “Compounds: GSK PKIS; Assays: Nanosyn kinase panel” (2012).

In experiment [1] the target is High affinity nerve growth factor receptor (Homo sapiens) (UniProt P04629). The following applies: at 1 µM.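 Note: each value is the mean percent inhibition of TRKA.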
Experiment [2] has as its target BDNF/NT-3 growth factors receptor (Homo sapiens) (UniProt Q16620). The following applies: at 0.1 µM.
Experiment [3] has the same target. The following applies: at 1 µM.
Experiment [4] addresses NT-3 growth factor receptor (Homo sapiens) (UniProt Q16288). The following applies: at 0.1 µM.
For experiment [5] the target is unchanged. The following applies: at 1 µM.
Experiment [6] concerns the target T1, Tyrosine-protein kinase TXK (Homo sapiens) (UniProt P42681).
T1 sequence (whole entry): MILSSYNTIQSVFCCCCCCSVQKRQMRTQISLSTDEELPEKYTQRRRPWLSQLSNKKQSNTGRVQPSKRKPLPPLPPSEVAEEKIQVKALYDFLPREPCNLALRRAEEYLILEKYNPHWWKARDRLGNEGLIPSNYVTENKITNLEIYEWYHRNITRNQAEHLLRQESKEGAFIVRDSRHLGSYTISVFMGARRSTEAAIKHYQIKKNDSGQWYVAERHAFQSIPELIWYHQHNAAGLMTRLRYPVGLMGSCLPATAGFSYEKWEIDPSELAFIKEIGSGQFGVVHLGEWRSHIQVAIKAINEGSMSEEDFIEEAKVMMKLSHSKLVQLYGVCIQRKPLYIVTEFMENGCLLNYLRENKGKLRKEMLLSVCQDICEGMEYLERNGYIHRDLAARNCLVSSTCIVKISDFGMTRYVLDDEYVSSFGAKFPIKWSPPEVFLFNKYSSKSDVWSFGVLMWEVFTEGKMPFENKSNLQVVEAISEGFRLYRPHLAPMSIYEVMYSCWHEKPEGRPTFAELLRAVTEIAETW
The following applies: at 0.1 µM.

Experiment [7] addresses T1, Tyrosine-protein kinase TXK (Homo sapiens). The following applies: at 1 µM.
Experiment [8] deals with Non-receptor tyrosine-protein kinase TYK2 (Homo sapiens) (UniProt P29597). The following applies: at 0.1 µM.
For experiment [9], the target named is T2, Dual specificity protein kinase TTK (Homo sapiens) (UniProt P33981).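 Note: reported figures are mean TTK inhibition at 1 µM.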
T2 sequence (whole entry): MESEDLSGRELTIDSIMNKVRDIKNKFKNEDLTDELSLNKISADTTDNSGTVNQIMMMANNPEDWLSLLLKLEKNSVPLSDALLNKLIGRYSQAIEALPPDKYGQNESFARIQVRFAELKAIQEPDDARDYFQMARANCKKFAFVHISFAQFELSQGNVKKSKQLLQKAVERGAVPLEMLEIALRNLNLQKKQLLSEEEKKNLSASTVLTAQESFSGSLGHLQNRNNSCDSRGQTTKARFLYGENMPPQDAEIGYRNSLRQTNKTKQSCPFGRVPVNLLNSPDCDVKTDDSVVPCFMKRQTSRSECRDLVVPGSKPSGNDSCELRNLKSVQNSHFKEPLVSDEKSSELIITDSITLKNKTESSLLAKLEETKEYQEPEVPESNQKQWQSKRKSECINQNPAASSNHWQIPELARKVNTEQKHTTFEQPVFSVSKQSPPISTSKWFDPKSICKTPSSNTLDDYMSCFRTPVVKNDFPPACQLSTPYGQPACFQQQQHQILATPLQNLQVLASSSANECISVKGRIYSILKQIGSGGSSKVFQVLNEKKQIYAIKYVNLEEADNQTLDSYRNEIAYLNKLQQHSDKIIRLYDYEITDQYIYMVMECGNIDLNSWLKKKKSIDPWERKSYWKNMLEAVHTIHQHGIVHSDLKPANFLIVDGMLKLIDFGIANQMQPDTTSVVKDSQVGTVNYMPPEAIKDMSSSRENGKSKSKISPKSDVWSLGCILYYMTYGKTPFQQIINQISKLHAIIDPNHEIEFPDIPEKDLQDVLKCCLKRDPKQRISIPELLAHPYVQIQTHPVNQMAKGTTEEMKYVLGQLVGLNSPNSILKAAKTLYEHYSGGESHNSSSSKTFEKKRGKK
The following applies: at 1 µM.

Experiment [10] addresses T3, Aurora kinase A (Homo sapiens) (UniProt O14965).
T3 sequence (whole entry): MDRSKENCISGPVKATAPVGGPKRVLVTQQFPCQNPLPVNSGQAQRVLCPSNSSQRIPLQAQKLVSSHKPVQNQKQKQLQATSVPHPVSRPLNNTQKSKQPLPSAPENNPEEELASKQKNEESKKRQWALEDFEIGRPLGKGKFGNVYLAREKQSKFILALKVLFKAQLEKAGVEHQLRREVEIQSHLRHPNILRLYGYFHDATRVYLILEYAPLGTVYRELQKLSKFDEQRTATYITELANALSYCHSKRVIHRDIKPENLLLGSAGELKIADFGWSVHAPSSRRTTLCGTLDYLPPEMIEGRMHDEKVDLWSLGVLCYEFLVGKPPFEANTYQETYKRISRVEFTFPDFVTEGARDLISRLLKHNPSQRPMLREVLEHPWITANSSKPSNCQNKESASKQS
The following applies: at 0.1 µM.

For experiment [11], the target named is T3, Aurora kinase A (Homo sapiens). The following applies: at 1 µM.
Experiment [12] has as its target Aurora kinase B (Homo sapiens) (UniProt Q96GD4). The following applies: at 0.1 µM.
For experiment [13] the target is unchanged. The following applies: at 1 µM.
For experiment [14], the target named is T4, Aurora kinase C (Homo sapiens) (UniProt Q9UQB9).
T4 sequence (whole entry): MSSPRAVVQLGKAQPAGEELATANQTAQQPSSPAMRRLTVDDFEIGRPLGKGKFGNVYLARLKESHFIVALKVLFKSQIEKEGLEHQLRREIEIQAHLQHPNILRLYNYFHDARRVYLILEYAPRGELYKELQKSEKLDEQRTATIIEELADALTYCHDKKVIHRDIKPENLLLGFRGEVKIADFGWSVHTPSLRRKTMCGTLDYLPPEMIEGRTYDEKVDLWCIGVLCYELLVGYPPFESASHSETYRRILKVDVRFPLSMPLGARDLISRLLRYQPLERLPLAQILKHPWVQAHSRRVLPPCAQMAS
The following applies: at 0.1 µM.

The target of experiment [15] is T4, Aurora kinase C (Homo sapiens). The following applies: at 1 µM.
Experiment [16] has as its target Serine/threonine-protein kinase 10 (Homo sapiens) (UniProt O94804). The following applies: at 0.1 µM.
Experiment [17] has the same target. The following applies: at 1 µM.
Experiment [18] has as its target T5, Mitogen-activated protein kinase kinase kinase kinase 2 (Homo sapiens) (UniProt Q12851).
T5 sequence (whole entry): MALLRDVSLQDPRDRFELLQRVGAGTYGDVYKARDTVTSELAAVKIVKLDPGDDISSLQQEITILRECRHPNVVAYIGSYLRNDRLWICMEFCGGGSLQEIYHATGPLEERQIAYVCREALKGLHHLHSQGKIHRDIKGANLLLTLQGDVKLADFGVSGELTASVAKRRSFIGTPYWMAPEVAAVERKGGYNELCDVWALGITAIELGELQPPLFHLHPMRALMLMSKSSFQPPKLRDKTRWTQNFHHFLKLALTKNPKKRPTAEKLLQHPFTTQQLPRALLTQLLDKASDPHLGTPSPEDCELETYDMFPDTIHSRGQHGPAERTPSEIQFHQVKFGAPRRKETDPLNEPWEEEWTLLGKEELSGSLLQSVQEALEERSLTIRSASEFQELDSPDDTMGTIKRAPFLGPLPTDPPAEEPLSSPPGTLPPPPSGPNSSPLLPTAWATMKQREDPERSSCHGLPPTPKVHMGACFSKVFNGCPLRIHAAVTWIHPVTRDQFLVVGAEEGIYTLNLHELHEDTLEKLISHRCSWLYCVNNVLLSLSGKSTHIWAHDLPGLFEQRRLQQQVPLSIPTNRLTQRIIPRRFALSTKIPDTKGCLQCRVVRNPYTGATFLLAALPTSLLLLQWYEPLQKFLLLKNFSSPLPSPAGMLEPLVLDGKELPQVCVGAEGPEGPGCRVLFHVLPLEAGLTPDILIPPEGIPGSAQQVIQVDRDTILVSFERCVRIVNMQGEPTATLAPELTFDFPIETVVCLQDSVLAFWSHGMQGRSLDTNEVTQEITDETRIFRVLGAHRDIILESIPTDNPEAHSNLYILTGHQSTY
The following applies: at 0.1 µM.

In experiment [19] the target is T5, Mitogen-activated protein kinase kinase kinase kinase 2 (Homo sapiens). The following applies: at 1 µM.
Experiment [20] concerns the target Mitogen-activated protein kinase kinase kinase kinase 4 (Homo sapiens) (UniProt O95819). The following applies: at 0.1 µM.

Chain of NT-3 growth factor receptor (Homo sapiens) (Q16288 32-839 limits assumed): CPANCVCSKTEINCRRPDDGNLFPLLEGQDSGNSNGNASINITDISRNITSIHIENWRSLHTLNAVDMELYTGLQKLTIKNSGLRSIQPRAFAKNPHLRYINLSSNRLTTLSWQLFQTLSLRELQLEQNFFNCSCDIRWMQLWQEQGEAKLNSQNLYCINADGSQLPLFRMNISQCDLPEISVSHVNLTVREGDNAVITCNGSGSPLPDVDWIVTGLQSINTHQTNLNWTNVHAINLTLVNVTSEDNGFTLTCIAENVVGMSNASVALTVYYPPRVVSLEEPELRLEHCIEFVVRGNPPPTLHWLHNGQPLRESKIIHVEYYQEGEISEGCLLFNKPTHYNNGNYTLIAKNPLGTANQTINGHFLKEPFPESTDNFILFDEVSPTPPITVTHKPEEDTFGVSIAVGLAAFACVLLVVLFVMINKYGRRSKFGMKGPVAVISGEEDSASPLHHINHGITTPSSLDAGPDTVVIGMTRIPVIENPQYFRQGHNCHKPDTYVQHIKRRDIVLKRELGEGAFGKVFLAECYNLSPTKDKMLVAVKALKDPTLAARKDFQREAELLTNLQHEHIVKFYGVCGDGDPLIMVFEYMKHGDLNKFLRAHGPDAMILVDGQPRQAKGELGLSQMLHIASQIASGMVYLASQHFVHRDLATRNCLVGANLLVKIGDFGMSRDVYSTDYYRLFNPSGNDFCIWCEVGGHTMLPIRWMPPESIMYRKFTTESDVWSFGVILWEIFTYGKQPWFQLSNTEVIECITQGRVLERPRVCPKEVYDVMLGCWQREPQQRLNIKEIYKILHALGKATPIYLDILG
Chain of Aurora kinase B (Homo sapiens) (Q96GD4 whole entry): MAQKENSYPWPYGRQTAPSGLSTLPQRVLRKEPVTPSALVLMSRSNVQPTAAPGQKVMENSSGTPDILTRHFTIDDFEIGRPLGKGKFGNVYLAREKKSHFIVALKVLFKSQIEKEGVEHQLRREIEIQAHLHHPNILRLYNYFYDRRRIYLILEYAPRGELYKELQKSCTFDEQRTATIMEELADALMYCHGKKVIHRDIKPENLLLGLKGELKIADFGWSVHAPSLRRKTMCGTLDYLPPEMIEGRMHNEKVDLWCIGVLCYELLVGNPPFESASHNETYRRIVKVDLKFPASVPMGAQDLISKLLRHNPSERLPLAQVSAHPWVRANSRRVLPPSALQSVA
Chain of Serine/threonine-protein kinase 10 (Homo sapiens) (O94804 whole entry, looked up): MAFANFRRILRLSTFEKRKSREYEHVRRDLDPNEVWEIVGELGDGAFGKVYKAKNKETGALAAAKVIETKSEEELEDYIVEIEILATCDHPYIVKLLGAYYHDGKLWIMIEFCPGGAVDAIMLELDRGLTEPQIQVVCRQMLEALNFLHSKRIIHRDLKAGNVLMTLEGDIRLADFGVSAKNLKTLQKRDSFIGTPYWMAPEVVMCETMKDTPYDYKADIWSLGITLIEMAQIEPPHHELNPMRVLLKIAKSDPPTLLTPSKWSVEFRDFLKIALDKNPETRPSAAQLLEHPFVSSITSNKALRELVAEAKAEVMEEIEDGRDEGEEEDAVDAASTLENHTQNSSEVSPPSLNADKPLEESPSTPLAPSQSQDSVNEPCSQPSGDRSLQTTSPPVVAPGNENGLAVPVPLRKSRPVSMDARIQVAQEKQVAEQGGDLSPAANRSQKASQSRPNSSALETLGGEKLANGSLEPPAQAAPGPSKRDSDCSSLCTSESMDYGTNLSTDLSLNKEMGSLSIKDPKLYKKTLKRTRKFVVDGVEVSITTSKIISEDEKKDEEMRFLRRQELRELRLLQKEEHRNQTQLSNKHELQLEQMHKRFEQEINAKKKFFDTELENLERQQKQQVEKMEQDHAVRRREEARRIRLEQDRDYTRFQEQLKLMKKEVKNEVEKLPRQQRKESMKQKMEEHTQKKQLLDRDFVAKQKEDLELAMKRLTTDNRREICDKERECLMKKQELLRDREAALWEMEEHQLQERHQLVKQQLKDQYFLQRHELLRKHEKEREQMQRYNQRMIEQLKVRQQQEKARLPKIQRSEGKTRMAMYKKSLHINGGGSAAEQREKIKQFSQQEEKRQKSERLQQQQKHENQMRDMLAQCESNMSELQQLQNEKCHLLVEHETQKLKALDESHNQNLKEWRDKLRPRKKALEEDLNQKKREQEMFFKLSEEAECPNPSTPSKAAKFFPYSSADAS
Chain of Non-receptor tyrosine-protein kinase TYK2 (Homo sapiens) (P29597 whole entry): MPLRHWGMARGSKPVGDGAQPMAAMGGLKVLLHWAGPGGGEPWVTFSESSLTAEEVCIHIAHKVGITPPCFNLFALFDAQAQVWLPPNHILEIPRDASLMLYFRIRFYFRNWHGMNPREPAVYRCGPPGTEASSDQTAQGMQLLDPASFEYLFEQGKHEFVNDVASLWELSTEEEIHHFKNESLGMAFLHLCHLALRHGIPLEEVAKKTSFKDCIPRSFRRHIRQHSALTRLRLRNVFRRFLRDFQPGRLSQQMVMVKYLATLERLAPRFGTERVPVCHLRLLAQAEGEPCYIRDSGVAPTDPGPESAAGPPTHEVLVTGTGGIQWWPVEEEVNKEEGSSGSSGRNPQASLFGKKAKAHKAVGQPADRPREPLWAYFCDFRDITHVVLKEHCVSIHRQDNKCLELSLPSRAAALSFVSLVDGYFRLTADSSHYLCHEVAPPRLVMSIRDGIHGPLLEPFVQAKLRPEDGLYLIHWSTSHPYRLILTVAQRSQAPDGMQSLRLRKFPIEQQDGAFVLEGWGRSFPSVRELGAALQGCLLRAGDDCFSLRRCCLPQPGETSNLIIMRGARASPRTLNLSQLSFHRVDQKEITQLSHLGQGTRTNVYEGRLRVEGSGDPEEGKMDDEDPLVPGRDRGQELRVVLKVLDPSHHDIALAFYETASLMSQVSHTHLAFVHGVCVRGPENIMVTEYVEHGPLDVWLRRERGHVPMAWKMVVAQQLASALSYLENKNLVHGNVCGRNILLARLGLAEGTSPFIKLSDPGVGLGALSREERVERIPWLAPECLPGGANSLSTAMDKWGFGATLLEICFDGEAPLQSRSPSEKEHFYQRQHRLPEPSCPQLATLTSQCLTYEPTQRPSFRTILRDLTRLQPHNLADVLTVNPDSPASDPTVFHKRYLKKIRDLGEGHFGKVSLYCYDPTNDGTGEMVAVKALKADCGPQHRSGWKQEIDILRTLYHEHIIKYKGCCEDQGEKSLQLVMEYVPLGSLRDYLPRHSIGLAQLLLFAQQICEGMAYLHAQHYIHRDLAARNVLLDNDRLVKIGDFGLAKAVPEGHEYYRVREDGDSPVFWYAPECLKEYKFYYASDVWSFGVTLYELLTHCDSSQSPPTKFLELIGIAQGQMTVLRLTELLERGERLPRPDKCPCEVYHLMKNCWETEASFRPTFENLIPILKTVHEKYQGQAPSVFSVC
Chain of Mitogen-activated protein kinase kinase kinase kinase 4 (Homo sapiens) (O95819 2-1239 limits assumed): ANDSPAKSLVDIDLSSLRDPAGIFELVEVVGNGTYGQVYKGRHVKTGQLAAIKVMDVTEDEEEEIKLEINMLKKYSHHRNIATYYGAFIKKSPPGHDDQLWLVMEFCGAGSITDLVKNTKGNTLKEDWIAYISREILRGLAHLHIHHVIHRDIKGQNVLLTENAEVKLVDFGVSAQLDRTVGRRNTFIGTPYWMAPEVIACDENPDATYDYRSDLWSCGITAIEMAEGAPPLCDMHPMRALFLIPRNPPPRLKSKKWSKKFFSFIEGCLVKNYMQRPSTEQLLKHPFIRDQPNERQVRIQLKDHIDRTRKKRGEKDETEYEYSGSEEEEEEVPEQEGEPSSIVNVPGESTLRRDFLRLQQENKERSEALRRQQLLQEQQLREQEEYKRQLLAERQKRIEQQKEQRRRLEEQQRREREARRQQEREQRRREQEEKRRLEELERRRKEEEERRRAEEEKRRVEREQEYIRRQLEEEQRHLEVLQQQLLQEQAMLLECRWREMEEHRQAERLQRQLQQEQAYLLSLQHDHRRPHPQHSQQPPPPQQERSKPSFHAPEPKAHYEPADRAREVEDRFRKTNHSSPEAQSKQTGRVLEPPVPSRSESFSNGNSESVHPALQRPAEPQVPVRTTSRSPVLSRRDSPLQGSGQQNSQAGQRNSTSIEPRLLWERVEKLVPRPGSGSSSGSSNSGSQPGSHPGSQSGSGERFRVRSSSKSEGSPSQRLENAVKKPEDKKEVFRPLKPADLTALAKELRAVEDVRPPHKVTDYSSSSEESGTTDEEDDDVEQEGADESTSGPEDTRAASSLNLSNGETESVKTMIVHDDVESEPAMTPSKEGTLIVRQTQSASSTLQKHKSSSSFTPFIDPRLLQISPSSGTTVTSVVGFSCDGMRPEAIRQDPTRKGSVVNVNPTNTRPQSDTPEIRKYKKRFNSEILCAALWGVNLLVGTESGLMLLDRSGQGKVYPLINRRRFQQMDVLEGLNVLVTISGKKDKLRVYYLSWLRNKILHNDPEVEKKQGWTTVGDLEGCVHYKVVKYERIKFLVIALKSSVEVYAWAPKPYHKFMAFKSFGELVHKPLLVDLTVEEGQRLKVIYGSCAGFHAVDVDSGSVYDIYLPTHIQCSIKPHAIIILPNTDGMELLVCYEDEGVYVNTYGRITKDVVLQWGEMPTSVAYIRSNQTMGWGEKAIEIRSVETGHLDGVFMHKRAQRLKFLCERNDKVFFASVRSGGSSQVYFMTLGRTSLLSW

What is called inhibition is the drop in the measured response relative to a control, in per cent. Take `Fc1ccc(-c2ncn(C3CCNCC3)c2-c2ccnc(Oc3ccc(F)c(F)c3)n2)cc1`: the inhibition in experiment [1] is 3.11%; in [2], 3.23%; in experiment [3] it was 3.93%; in experiment [4], 2.87%; in experiment [5], 4.23%; in [6] it was -5.36%. In addition, the inhibition in experiment [7] is 0.03%; in experiment [8] it was -3.58%; in experiment [9] it was 14%; in experiment [10] it was -0.65%; in [11], -0.3%; in [12] it was -1.34%. The inhibition in [13] was 1.81%; in experiment [14], -2.62%; in experiment [15], 4.92%; in experiment [16], 4.63%; in [17], 8.33%; in experiment [18], 1.35%. In addition, the inhibition in [19] turned out to be 3.76%; in experiment [20], 9.16%.
Turning to `O=C(Nc1ccc(Oc2ccc3[nH]c(NC(=O)c4ccccc4)nc3c2)cc1)Nc1cc(C(F)(F)F)ccc1F`, the inhibition in [1] was found to be 52.2%; in experiment [2] it was 5.11%; in experiment [3] it was 35.1%; in experiment [4], 8.01%; in [5], 41%; in experiment [6], 3.06%. Besides, the inhibition in experiment [7] is 6.27%; in experiment [8], -4.63%; in experiment [9], 19.2%; in [10] it was 1.31%; in experiment [11] it was 12.4%; in experiment [12], 0.59%. Further, the inhibition in experiment [13] is 13.9%; in experiment [14] it was 3.42%; in experiment [15], 40.8%; in [16], 12.8%; in experiment [17] it was 50.2%; in [18], 1.6%. For the same compound, the values for the inhibition in experiment [19] and in experiment [20] were 19% and 3.95%, respectively.
For `COc1cccc(-n2cnc3c(N/N=C/c4ccncc4)ncnc32)c1`, the inhibition in [1] was 7.04%; in [2], 0.22%; in experiment [3], 6.69%; in experiment [4], 0.58%; in experiment [5] it was 9.77%; in experiment [6], -1.8%. The inhibition in experiment [7] is 4.69%; in [8] it was 3.07%; in [9], 5.77%; in [10] it was -0.8%; in [11] it was 13%; in [12], 0.64%. The inhibition in experiment [13] is 7.54%; in experiment [14], 0.73%; in [15], -1.49%; in experiment [16] it was 4.49%; in experiment [17] it was 16.3%; in [18], 1.19%. Further, the inhibition stood at 1.25% in [19] and 1.22% in experiment [20].
Turning to `COc1ccc2cc(-c3c(-c4ccncc4)nc(-c4ccc(S(C)(=O)=O)cc4C)n3C)ccc2c1`, the inhibition in experiment [1] turned out to be 0.55%; in experiment [2] it was 2.95%; in [3], 3.12%; in [4], 2.38%; in [5] it was 4.11%; in experiment [6] it was 3.55%. Besides, the inhibition is 5.35% in [7]; -5.17% in experiment [8]; 8.65% in [9]; 2.7% in [10]; 17.6% in [11]; 4.05% in experiment [12]. The inhibition worked out at 16.2% in experiment [13]; 1.31% in experiment [14]; 12.7% in experiment [15]; 43.9% in experiment [16]; 95.3% in experiment [17]; 0.86% in experiment [18]. The inhibition in [19] stood at 0.3%; in experiment [20] it was 4.65%.
Regarding `COc1cc2ncn(-c3cc(OCc4cccs4)c(C(N)=O)s3)c2cc1OC`, the inhibition came out at 8.7% in experiment [1]; 3.23% in experiment [2]; 16.9% in experiment [3]; 6.48% in [4]; 27.2% in experiment [5]; 0.76% in experiment [6]. Also, the inhibition is 5.11% in experiment [7]; -2.34% in experiment [8]; 7.37% in experiment [9]; -6.64% in experiment [10]; 13.4% in experiment [11]; 2.98% in experiment [12]. Further, the inhibition in experiment [13] is 20%; in [14], -0.54%; in [15] it was 10.1%; in experiment [16], 75.9%; in [17], 93.5%; in experiment [18] it was 10.8%. The figures for the inhibition in [19] and in experiment [20] were 36% and 18.7%, respectively.
As to `NS(=O)(=O)c1ccc(N/N=C2\C(=O)Nc3ccc(-c4cnco4)cc32)cc1`, the inhibition was 36.1% in experiment [1]; 9.38% in [2]; 46.4% in experiment [3]; 13.3% in experiment [4]; 51.9% in [5]; -3.23% in experiment [6]. The inhibition is 0.12% in [7]; -0.2% in experiment [8]; 52.8% in experiment [9]; 1.82% in [10]; 33.1% in experiment [11]; -2.59% in experiment [12]. Moreover, the inhibition is 1.73% in [13]; -3.12% in experiment [14]; 11.5% in experiment [15]; 2.55% in experiment [16]; 8.33% in experiment [17]; 1.49% in [18]. Also, the inhibition in experiment [19] came to 4.85%; in experiment [20], 65.1%.
`CCc1nccc2c1nc(-c1nonc1N)n2CC`: the inhibition is 3.6% in experiment [2]; -1.57% in experiment [3]; 0.15% in experiment [4]; -0.85% in [5]; 3.63% in [6]; 7.06% in experiment [7]. For the same compound, the inhibition in [8] is 1.46%; in [9] it was 2.94%; in [10], 2.35%; in experiment [11] it was 11.2%; in [12], 1.28%; in [13], 5.03%. The inhibition in experiment [14] is 0.67%; in [15], 5.21%; in [16], -0.01%; in experiment [17] it was 3.09%; in experiment [18], 2.12%; in [19] it was 2.26%. In addition, in experiment [20], the inhibition was found to be 2.56%.
